For six sequences, binding signal results are on record in article PMC11574364.

Test in all cases: protein domain microarray probed with biotinylated miRNA; Domain array: 20 mM Tris-HCl pH 7.4, 200 mM KCl, 0.2 mM EDTA, 0.05% NP40, 2 ug/ul heparin, overnight 4 C. ORF array: PBS pH 7.0 with RNase inhibitor, 100 ng RNA; high values mean tight binding
Settings in all cases: ssRNA

For assay [1], the target named is T1, YTHDF1 (Homo sapiens, UniProt Q9BYJ9).
T1 sequence: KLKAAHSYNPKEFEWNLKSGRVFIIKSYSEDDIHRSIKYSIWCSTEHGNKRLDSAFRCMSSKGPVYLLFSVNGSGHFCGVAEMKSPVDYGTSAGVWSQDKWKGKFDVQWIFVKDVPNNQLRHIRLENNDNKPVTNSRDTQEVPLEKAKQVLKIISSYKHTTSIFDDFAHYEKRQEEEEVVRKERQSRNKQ

For assay [2], the target named is T2, RBM27 (Homo sapiens, UniProt Q9P2N5).
T2 sequence: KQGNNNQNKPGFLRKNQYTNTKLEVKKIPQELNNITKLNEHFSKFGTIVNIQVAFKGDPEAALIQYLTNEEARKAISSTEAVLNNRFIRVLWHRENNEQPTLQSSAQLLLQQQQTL

Assay [3] addresses T3, STAU2(3) (Homo sapiens, UniProt Q9NUL3).
T3 chain: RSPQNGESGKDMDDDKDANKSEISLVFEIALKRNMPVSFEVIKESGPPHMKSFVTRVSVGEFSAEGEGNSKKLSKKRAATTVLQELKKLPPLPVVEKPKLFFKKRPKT

In assay [4] the target is T4, RKHD3(1-2) (Homo sapiens, UniProt Q6ZN04).
T4 sequence: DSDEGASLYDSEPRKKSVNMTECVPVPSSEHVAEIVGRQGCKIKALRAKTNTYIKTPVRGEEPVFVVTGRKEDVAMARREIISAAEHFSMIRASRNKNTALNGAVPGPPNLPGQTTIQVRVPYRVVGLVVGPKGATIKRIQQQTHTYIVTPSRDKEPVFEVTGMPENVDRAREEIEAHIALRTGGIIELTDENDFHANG

Assay [5] concerns the target T5, RBM19(2-4) (Homo sapiens, UniProt Q9Y4C8).
T5 sequence: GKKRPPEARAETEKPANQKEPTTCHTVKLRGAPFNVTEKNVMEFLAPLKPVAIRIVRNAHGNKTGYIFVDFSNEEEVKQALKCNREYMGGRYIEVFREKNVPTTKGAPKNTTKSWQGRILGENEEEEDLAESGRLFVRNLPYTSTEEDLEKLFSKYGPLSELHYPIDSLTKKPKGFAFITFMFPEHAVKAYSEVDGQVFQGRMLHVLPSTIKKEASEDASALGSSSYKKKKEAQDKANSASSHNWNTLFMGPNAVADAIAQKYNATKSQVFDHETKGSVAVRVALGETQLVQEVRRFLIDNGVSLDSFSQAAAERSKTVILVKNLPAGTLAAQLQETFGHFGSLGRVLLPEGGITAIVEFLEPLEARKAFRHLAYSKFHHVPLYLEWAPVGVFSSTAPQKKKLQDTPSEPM

In assay [6] the target is T6, RBM26(2) (Homo sapiens, UniProt Q5T8P6).
T6 sequence: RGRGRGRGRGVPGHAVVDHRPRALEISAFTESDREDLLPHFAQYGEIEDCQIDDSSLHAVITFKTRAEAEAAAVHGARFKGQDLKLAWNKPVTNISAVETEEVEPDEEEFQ

In assay [7] the target is T7, RBM14 (Homo sapiens, UniProt Q96PK6).
T7 sequence: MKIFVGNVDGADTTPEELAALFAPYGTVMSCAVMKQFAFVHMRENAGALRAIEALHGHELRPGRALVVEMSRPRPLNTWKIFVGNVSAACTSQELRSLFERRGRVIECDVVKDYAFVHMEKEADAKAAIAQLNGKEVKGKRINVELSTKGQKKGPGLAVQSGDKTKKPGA

Assay [8] deals with RALYL (Homo sapiens, UniProt Q86SE5).
The target of assay [9] is T8, PIG38 (Homo sapiens, UniProt Q8TC92).
T8 sequence: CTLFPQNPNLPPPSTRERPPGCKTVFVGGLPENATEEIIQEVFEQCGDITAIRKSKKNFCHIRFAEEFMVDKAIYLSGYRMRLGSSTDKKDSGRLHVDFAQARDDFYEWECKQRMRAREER

The target in assay [10] is KRR1 (Homo sapiens, UniProt Q13601).
Sequence of KRR1 (Q13601 36-250): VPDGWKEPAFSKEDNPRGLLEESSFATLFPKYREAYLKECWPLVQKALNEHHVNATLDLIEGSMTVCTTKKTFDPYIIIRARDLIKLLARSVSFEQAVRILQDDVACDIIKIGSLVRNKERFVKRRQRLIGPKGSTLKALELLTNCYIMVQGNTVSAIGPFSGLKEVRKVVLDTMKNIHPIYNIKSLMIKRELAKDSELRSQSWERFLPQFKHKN

Sequence of RALYL (Q86SE5 1-115): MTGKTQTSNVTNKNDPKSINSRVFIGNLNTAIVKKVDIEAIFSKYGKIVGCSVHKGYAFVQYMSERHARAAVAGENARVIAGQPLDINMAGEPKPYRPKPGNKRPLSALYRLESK

CAGUGCAAUGAUGAAAGGGCAU: the binding signal in assay [1] came to 51.305 ± 0.0212 fluorescence intensity; in assay [2], 288 ± 4.19 fluorescence intensity; in assay [3], 37.5 ± 2.47 fluorescence intensity; in assay [4], 1440 ± 55 fluorescence intensity; in assay [5], 2090 ± 439 fluorescence intensity; in [6] it was 25.8 ± 3.42 fluorescence intensity. The binding signal was 23.1 ± 3.36 fluorescence intensity in assay [7], 381 ± 18.7 fluorescence intensity in [8], 31.7 ± 0.785 fluorescence intensity in assay [9] and 74.2 ± 2.13 fluorescence intensity in [10].
Turning to UGAGGUAGUAGGUUGUAUAGUU, the binding signal in assay [1] came to 22.8 ± 4.72 fluorescence intensity; in assay [2], 102 ± 16.8 fluorescence intensity; in [4], 1250 ± 20.7 fluorescence intensity; in assay [5], 902 ± 121 fluorescence intensity; in assay [6], 23.4 ± 0.552 fluorescence intensity; in assay [8], 319 ± 85.1 fluorescence intensity. In addition, the binding signal in assay [9] amounted to 21.4 ± 1.44 fluorescence intensity; in assay [10], 20.5 ± 1.99 fluorescence intensity.
UGAGGUAGUAGGUUGUGUGGUU: the binding signal in [1] turned out to be 113 ± 10.3 fluorescence intensity; in [2] it was 985 ± 77.1 fluorescence intensity; in assay [3], 121 ± 14.8 fluorescence intensity; in [4], 1502 ± 3.98 fluorescence intensity; in assay [5], 1520 ± 225 fluorescence intensity; in assay [6], 248 ± 3.91 fluorescence intensity. Further, the binding signal in assay [7] turned out to be 66.3 ± 8.01 fluorescence intensity; in [8] it was 1030 ± 103 fluorescence intensity; in [9], 72.8 ± 3.97 fluorescence intensity; in assay [10], 153 ± 3.37 fluorescence intensity.
On to UGAGGUAGUAGGUUGUAUGGUU, for which the binding signal in assay [1] came to 76.9 ± 5.2 fluorescence intensity; in assay [2], 657 ± 47.5 fluorescence intensity; in [3] it was 60.2 ± 7.26 fluorescence intensity; in [4] it was 1740 ± 134 fluorescence intensity; in assay [5], 1810 ± 313 fluorescence intensity; in assay [6], 298 ± 14 fluorescence intensity. Further, the binding signal was 39.7 ± 3.13 fluorescence intensity in assay [7], 1090 ± 62.2 fluorescence intensity in assay [8], 53 ± 2.3 fluorescence intensity in [9] and 92.2 ± 12.2 fluorescence intensity in [10].
For the sequence AGAGGUAGUAGGUUGCAUAGUU, the binding signal in assay [1] was determined as 52.7 ± 4.33 fluorescence intensity; in assay [2], 486 ± 29.4 fluorescence intensity; in assay [3], 34.1 ± 5.01 fluorescence intensity; in assay [4] it was 2320 ± 70.7 fluorescence intensity; in [5], 2390 ± 546 fluorescence intensity; in assay [6], 168 ± 6.55 fluorescence intensity. For the same sequence, the binding signal in assay [7] is 26.3 ± 7.16 fluorescence intensity; in assay [8] it was 932 ± 89.3 fluorescence intensity; in [9] it was 44.1 ± 0.488 fluorescence intensity; in assay [10], 73.6 ± 7.55 fluorescence intensity.
Consider UAGCUUAUCAGACUGAUGUUGA, for which the binding signal in assay [2] was 145 ± 5.61 fluorescence intensity; in [4] it was 1110 ± 41.5 fluorescence intensity; in assay [5], 901 ± 119 fluorescence intensity; in assay [8], 190 ± 59.9 fluorescence intensity.
